MEX-5 binding: C. elegans MEX-5 TCR-2 RNA binding activity | actives 0.38% (n = 300,000) | activity score (negative = inhibition of binding), % at 10 µM | MEX-5/FITC-TCR2 RNA binding, fluorescence polarization; stronger effect = lower value;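 active means inhibition past about -25% in most replicates, and total fluorescence under double the plate's negative control median, limit read from the data; inconclusive means replicates evenly split on the limit, or fluorescence at least double controls; inactive means too little inhibition in most replicates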
EBV gp42 block: blocks Epstein-Barr virus glycoprotein 42 binding; Q1HVG2; Fluorescence polarization binding assay, mP read-out; inhibition, % (tested at 21.74 µM); actives 0.42% (n = 220,000); in the data active means inhibition above about 50%
Target sequence (Q1HVG2 whole entry, looked up): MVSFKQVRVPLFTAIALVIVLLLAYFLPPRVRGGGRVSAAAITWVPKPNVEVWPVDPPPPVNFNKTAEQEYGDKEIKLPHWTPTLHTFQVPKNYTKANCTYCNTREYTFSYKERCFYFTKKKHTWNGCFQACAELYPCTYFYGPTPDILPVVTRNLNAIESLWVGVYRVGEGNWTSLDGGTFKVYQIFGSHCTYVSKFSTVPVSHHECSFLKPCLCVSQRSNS
PABP1 MLLE inh: inhibitors of microRNA-mediated deadenylation, human PABP1 MLLE binding; P11940; inhibition, % at 20 µM; GST-MLLE / FITC-PAM2 fluorescence polarization; actives 0.36% (n = 360,000); in the data active means inhibition above about 35%, passing the limit was not always enough
PABP polyA inh: PABP-poly(A) binding inhibition; P11940; PABP-poly(A) RNA binding, fluorescence polarization; calls only at 35 µM; actives 1% (n = 290,000); AID 2014;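 further: calls also rest on retests at 20 µM and on dose response follow-up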
eIF4H inh: inhibitors of RNA binding by human eIF4H; eIF4H fluorescence polarization binding assay; Q15056; actives 0.94% (n = 290,000); inhibition, % at 35 µM;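 further: calls also rest on retests at 20 µM and on dose response follow-up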
Hits are given with their value; i = inactive; ? = inconclusive; nt = no result shown; + = active, no number. Only some compounds are listed: those with a hit (about 1.8% of all), similar ones and a draw of the others. Unless noted, how the calls were made is not given here.

SMILES	MEX-5 binding	EBV gp42 block	PABP1 MLLE inh	PABP polyA inh	eIF4H inh
CCOC(=O)C1(CC2CC2)CCN(Cc2cc(Cl)c(O)c(OC)c2)CC1	i	i	i	i	i
CCOC(=O)C1=C(O)/C(=C/c2ccc(CNC(=O)C(=O)Nc3ccc(C)cc3)o2)N=C1C	i	i	i	i	103
O=C1C2CC=C(Cl)CC2C(=O)N1CCc1ccccc1 (stereo not drawn)	-34	i	i	i	i
Cc1cccc(NC2SC(=O)NC2=O)c1 (stereo not drawn)	i	i	52.5	i	i
Cc1cc2cc(C(c3nnnn3Cc3ccccc3)N3CCc4ccccc43)c(=O)[nH]c2cc1C (stereo not drawn)	i	i	i	i	i
Cc1ccc([C@H]2C[C@@H](O)[C@H](n3cc(C4CC4)nn3)CN2C(=O)c2cccs2)cc1	nt	nt	i	nt	nt
C[C@@H]1CN([C@H](C)CO)S(=O)(=O)c2ccc(C#CCN(C)C)cc2O[C@@H]1CN(C)Cc1ccccc1F	nt	nt	i	nt	nt
COCCCN(C(=S)NC(=O)c1ccc(Br)cc1)c1c(N)n(Cc2ccccc2)c(=O)[nH]c1=O	i	i	i	i	i
COc1ccc(-c2nnc(-c3cc4c(ccc5ccccc54)oc3=O)o2)cc1	-42	51	i	i	i
O=C(OCc1cc(=O)n2c(n1)sc1ccccc12)c1ccc(O)cc1	i	i	i	i	79
N#CC1(C#N)C(C(N)=O)C1c1ccccc1 (stereo not drawn)	i	i	i	i	i
CN1c2ccccc2C(O)=C(C(=S)Nc2ccc(F)c(Cl)c2)S1(=O)=O	i	i	47.7	i	i
Cc1cc(NC(=O)/C(C#N)=C/c2ccco2)n(-c2ccccc2)n1	i	i	i	i	i
O=C(NNC(=O)c1cc2cc3ccccc3nc2s1)c1cccc(C(F)(F)F)c1	i	i	i	i	51.3
COc1cc(C(CC(=O)N2CCCC2)c2c(OC)cc(OC)c3ccc(=O)oc23)cc(OC)c1OC (stereo not drawn)	-38.6	i	42.6	i	51.5
CCOCCOC(=O)C1=C(C)Nc2ccc(C)cc2S1	i	i	i	i	i
Cc1sc(NC(=O)CSc2n[nH]c(N)n2)c(C#N)c1C	nt	nt	i	nt	nt
Cc1cc(/C([O-])=C(/C(=S)Nc2ccc(F)cc2)[n+]2ccccc2)c(C)n1Cc1ccccc1Cl	i	i	i	i	i
Cc1nc(C(F)(F)F)ccc1C(=O)N1CCC1(C)C(=O)NS(=O)(=O)c1ccc2ccccc2c1 (stereo not drawn)	nt	nt	i	nt	nt
COc1ccc(C(=O)Nc2ccc3nc4n(c(=O)c3c2)CCCC4)cc1[N+](=O)[O-]	i	i	nt	+	i
O=C(c1[nH]c(C(F)(F)F)nc1-c1ccccc1)N1CCC(Cc2ccccc2)CC1	nt	nt	i	nt	nt
O=C(O)c1cc(-c2ccco2)nn1-c1ccc(Cl)cc1	i	i	i	i	i
O=C1NN(CCO)C(=S)Nc2ccccc21	nt	nt	35.8	nt	nt
CCN(CC)C1=N/C(=C\c2ccco2)C(=O)N1c1ccccc1	i	i	i	i	i
CC1=C(C(=O)N(C(C)C)C(C)C)CC(CC(=O)NCc2cccc3ccccc23)C(=O)N1CCC1=CCCCC1 (stereo not drawn)	nt	nt	i	nt	nt
SMILES	MEX-5 binding	EBV gp42 block	PABP1 MLLE inh	PABP polyA inh	eIF4H inh
COC1=CC(C)C2CC3OC(=O)CC4C(C)=C(OC)C(=O)C(C2(C)C1=O)C34C (stereo not drawn)	nt	nt	i	nt	nt
CCN(CC)C(=O)C1=C(C)N(Cc2ccccc2)C(=O)C(CC(=O)NCc2ccco2)C1 (stereo not drawn)	nt	nt	i	nt	nt
O=C1NC(=S)SC1=Cc1ccc2c(c1)OCO2	nt	nt	i	nt	nt
O=C(NCCNC(=O)c1ccc(-c2cc(Cl)ccc2Cl)o1)c1cnccn1	nt	nt	i	nt	nt
Cc1ccc(-c2cc(C(=O)NCc3ccco3)c3ccccc3n2)o1	i	i	i	+	85.6
COc1ccc(C(C)NC(=O)C2CCN(CCOc3ccc(Cl)cc3Cl)CC2)cc1OC (stereo not drawn)	nt	nt	i	nt	nt
Cc1noc(/C=C/c2ccc(-c3ccccc3Cl)o2)c1[N+](=O)[O-]	i	130	i	?	?
O=C(COC(=O)c1ccccc1SCC(=O)N1CCCC1)NCc1ccc(F)cc1	nt	nt	i	nt	nt
CCSc1nnc(NC(=O)CSc2sc3c(O)cc(=O)[nH]c3c2C#N)s1	i	nt	i	+	91
Cc1nn(-c2cccc(Cl)c2)c2nc(-c3ccco3)cc(C(=O)O)c12	i	i	i	+	79.6
CCCCCCCn1c2c(c(=N)c3ccccc31)CCC2	i	i	i	+	i
Cc1cccc(CC(=O)NCCS(=O)(=O)N2CCN(c3ccccc3)CC2)c1	nt	nt	i	nt	nt
Cc1nnc2ccc(-c3ccc(NC(=O)c4ccco4)cc3)nn12	i	i	i	i	74
Nc1nc(-c2ccccn2)nc(N)c1Cc1ccc(Cl)cc1Cl	i	i	i	i	70
Cn1c2c(c(=O)n(C)c1=O)C(C(F)(F)F)(C(F)(F)F)N=C(c1ccccc1Cl)N2	nt	i	i	i	i
CCC(=O)Nc1ccc(Cl)c(NC(=S)NC(=O)COc2ccccc2)c1	i	i	38.7	i	i
OC(c1ccc(F)c(F)c1)c1nc(-c2cc(F)cc(F)c2)cs1 (stereo not drawn)	nt	nt	i	nt	nt
CC1=NN(c2ccc(N)cc2)C(=O)C1	i	i	i	+	i
Cc1cccc(N=C2NC(=O)/C(=C/C=C/c3ccco3)S2)c1C	i	i	i	+	i
CCc1nc2ccc(C(=O)NC3CCN(Cc4ccccc4)CC3)cn2c1N(C)Cc1cc2ccccc2s1	nt	nt	i	nt	nt
CC(=O)Nc1cccc(/C(C)=N/NC(=O)c2ccc(O)cc2)c1	i	i	i	i	+
Cc1cccn2c(=O)c3cc(C(=O)NC4CCCC4)c(=N)n(CCc4ccccc4)c3nc12	-39	nt	i	i	i
CC(=O)Nc1ccc(Nc2ccc3c4c(cc(=O)n3C)-c3ccccc3C(=O)c24)cc1	i	i	65.0	i	i
Cn1c(=O)c(Nc2ccc(Cl)cc2)c2c3c(cccc31)C(=O)c1ccccc1-2	-41	176	nt	i	?
Cn1cccc1/C=C1\SC(=S)N(NC(=O)c2ccc(F)cc2)C1=O	nt	i	i	?	?
SMILES	MEX-5 binding	EBV gp42 block	PABP1 MLLE inh	PABP polyA inh	eIF4H inh
CSCC(=O)Nc1cc(C)on1	i	i	i	i	i
COc1ccc2nc(Cl)c(C=O)c(N3CCOCC3)c2c1	nt	nt	i	nt	nt
CCc1nnc(NC(=O)CSc2ccc(-c3cccs3)nn2)s1	i	i	i	+	?
CC1(C)CCCC2(C)C(OCCO)=CC(=O)C=C12 (stereo not drawn)	nt	nt	i	nt	nt
Cc1nc2c(c(=O)n1CCC1=CCCCC1)c1nc3ccccc3nc1n2/N=C/c1ccco1	i	i	i	+	68
CCOC(=O)N1CCN(C(=O)CSCc2nc(-c3ccccc3F)oc2C)CC1	i	i	45	i	i
CCOc1cc(/C=N/NC(=O)c2ccc(-c3csc(Nc4ccc(C)cc4)n3)cc2)ccc1OCC(=O)O	nt	89.2	i	i	i
CC(=O)Nc1ccc(N=Cc2nc(-c3ccc(C)cc3)oc2O)cc1	-31.1	i	i	?	?
N=C1S/C(=C\c2ccco2)C(=O)N1c1nccs1	i	i	i	+	95.2

High-throughput results: PubChem BioAssay, several laboratories
